Results: PubChem BioAssay (NCI)
Compounds without any hit were thinned out: in the full panel of roughly 79,000, 15% have a hit. Active and inactive are the calls of the source. Rule as the data show it: active = growth inhibition above about 70%; inactive = the rest.

Key:
[1] = NCI Yeast Anticancer Drug Screen. Data for the rad52 strain (AID 147);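 also: 0% = growth of vehicle-treated control cultures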; details: S. cerevisiae rad52 mutant growth inhibition, hits give high values
Method in brief: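 Here a repair-compromised yeast strain receives each compound; its growth is then quantified and normalised to vehicle-only controls.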

[2] = NCI Yeast Anticancer Drug Screen. Data for the wt1 strain (AID 149);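 also: 0% = growth of vehicle-treated wt1 cultures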; details: S. cerevisiae wt1 strain (SPY 50644) growth inhibition, hits give high values
Method in brief: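 Compounds are added to wt1 yeast cultures. Growth is then measured. Inhibition is expressed relative to vehicle-treated controls.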

[3] = NCI Yeast Anticancer Drug Screen. Data for the rad50EPP+ strain (AID 151);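 also: 0% = growth of vehicle-treated control cultures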; details: S. cerevisiae rad50 mutant strain, hits give high values
Method in brief: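 Read-out is yeast growth inhibition relative to vehicle; cells used were the rad50EPP+ strain.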

[4] = NCI Yeast Anticancer Drug Screen. Data for the mgt1 strain (AID 153); details: S. cerevisiae mgt1 mutant growth inhibition, hits give high values
Method in brief: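 Measured: inhibition of mgt1 yeast growth by compound, normalized to vehicle-treated cultures.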

[5] = NCI Yeast Anticancer Drug Screen. Data for the rad50 strain (AID 155);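 also: 0% = growth of vehicle-only cultures of the same strain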; details: S. cerevisiae rad50 strain growth inhibition, hits give high values
Method in brief: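 Inhibition values express reduced yeast growth in compound-treated cultures relative to vehicle-treated controls.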

[6] = NCI Yeast Anticancer Drug Screen. Data for the mec2-1 strain (AID 157); details: S. cerevisiae mec2-1 strain, hits give high values
Method in brief: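 Using mec2-1 yeast: add compound, measure growth, express inhibition versus vehicle-treated cultures.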

[7] = NCI Yeast Anticancer Drug Screen. Data for the rad14 strain (AID 159);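 also: 0% = growth of vehicle-treated control cultures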; details: S. cerevisiae rad14 strain growth inhibition, hits give high values
Method in brief: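 A mutant yeast strain defective in DNA damage repair is treated with compound; inhibition of its growth is scored against untreated, vehicle-exposed cultures.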

[8] = NCI Yeast Anticancer Drug Screen. Data for the sgs1 mgt1 strain (AID 161);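 also: 0% = growth of cultures given vehicle only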; details: S. cerevisiae sgs1 mgt1 strain, hits give high values
Method in brief: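 This yeast growth screen uses a strain with defined DNA-repair lesions; compound-treated growth is compared with vehicle-treated growth.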

[9] = NCI Yeast Anticancer Drug Screen. Data for the CLN2oe strain (AID 163);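 also: 0% = growth of vehicle-only control cultures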; details: S. cerevisiae CLN2oe strain, hits give high values
Method in brief: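 Whole-cell yeast growth assay. A strain engineered for altered cell-cycle control received compound, and inhibition relative to vehicle-treated cultures was recorded.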

[10] = NCI Yeast Anticancer Drug Screen. Data for the cln2 rad14 strain (AID 165);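 also: 0% = growth equal to vehicle treated cultures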; details: S. cerevisiae cln2 rad14 strain, hits give high values
Method in brief: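 Yeast strain cln2 rad14, bearing defects in cell cycle control and DNA repair, serves as the test system; values reflect growth inhibition compared with vehicle.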

[11] = NCI Yeast Anticancer Drug Screen. Data for the bub3 strain (AID 167); details: S. cerevisiae bub3 mutant strain, hits give high values
Method in brief: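 Steps: expose the mutant yeast strain to compound; grow alongside vehicle-treated cultures; measure growth; express inhibition against the vehicle cultures.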

[12] = NCI Yeast Anticancer Drug Screen. Data for the wt2 strain (AID 169);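 also: 0% = growth of vehicle-treated yeast cultures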; details: S. cerevisiae wt2 strain growth inhibition, hits give high values
Method in brief: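 Treated yeast vs. vehicle-treated yeast: growth inhibition determined.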

[13] = NCI Yeast Anticancer Drug Screen. Data for the mlh1 strain (AID 171);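 also: 0% = growth of vehicle-treated control cultures of the same strain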; details: S. cerevisiae mlh1 strain growth inhibition, hits give high values
Method in brief: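 A yeast strain with a defined genetic lesion serves as the test organism. Cultures receive compound or vehicle, and growth is measured.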

[14] = NCI Yeast Anticancer Drug Screen. Data for the sgs1 strain (AID 173);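 also: 0% = growth of vehicle-only control cultures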; details: S. cerevisiae sgs1 mutant, hits give high values
Method in brief: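 A genetically defined yeast mutant is incubated with the test compound, and its growth is compared to that of the same strain given vehicle.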

[15] = NCI Yeast Anticancer Drug Screen. Data for the mlh1 rad18 strain (AID 175); details: S. cerevisiae mlh1 rad18 strain growth inhibition, hits give high values
Method in brief: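 Steps: expose repair-defective yeast to compound; measure growth; express inhibition against vehicle-treated controls.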

[16] = NCI Yeast Anticancer Drug Screen. Data for the rad18 strain (AID 177); details: S. cerevisiae rad18 mutant growth inhibition, hits give high values
Method in brief: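 Measured value is growth inhibition of a yeast strain bearing a DNA repair alteration, referenced to vehicle-treated cells.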

[17] = at 5.0 µM (retest, dose inferred, filed as 0.5)
[18] = at 50.0 µM (retest, dose inferred, filed as 5.0)

Measured: growth inhibition

COc1ccc(/C=C/c2sc3ccccc3[n+]2CCCCI)cc1OC
inactive: [1]; at 1.2 µM -8% | [1]; at 3.7 µM 1% | [1]; at 11.0 µM -2% | [1]; at 33.0 µM 55% | [2]; at 1.2 µM -84% | [2]; at 3.7 µM -3% | [2]; at 11.0 µM -6% | [2]; at 33.0 µM 33% | [3]; at 1.2 µM -5% | [3]; at 3.7 µM -2% | [3]; at 11.0 µM -4% | [3]; at 33.0 µM 0% | [3]; at 100.0 µM -3% | [4]; at 1.2 µM 0% | [4]; at 3.7 µM -1% | [4]; at 11.0 µM -4% | [5]; at 1.2 µM -2% | [5]; at 3.7 µM -3% | [5]; [17] -11% | [5]; at 11.0 µM -7% | [5]; at 33.0 µM 48% | [5]; [18] 20% | [6]; at 1.2 µM -6% | [6]; at 3.7 µM -6% | [6]; [17] -16% | [6]; at 11.0 µM -11% | [6]; at 33.0 µM 64% | [6]; [18] 56% | [7]; at 1.2 µM -2% | [7]; at 3.7 µM -3% | [7]; at 11.0 µM -7% | [8]; [17] -9% | [8]; [18] 29% | [9]; at 1.2 µM -7% | [9]; at 3.7 µM -7% | [9]; at 11.0 µM -8% | [9]; at 33.0 µM -10% | [9]; at 100.0 µM 68% | [10]; [17] 36% | [10]; [18] 54% | [10]; at 50.0 µM 29.6% | [11]; at 1.2 µM -4% | [11]; at 3.7 µM -8% | [11]; [17] 0% | [11]; at 11.0 µM -2% | [11]; at 33.0 µM 1% | [12]; at 1.2 µM -3% | [12]; at 3.7 µM -3% | [12]; at 11.0 µM -6% | [12]; at 33.0 µM 26% | [13]; at 1.2 µM -2% | [13]; at 3.7 µM -4% | [13]; at 11.0 µM -6% | [13]; at 33.0 µM 66% | [14]; at 1.2 µM 1% | [14]; at 3.7 µM 4% | [14]; at 11.0 µM -2% | [15]; [17] -9% | [15]; [18] 46% | [16]; at 1.2 µM -3% | [16]; at 3.7 µM 0% | [16]; at 11.0 µM 9%
active: [1]; at 100.0 µM 94% | [2]; at 100.0 µM 89% | [4]; at 33.0 µM 76% | [4]; at 100.0 µM 98% | [5]; at 50.0 µM 74.9% | [5]; at 100.0 µM 93% | [6]; at 50.0 µM 81.4% | [6]; at 100.0 µM 95% | [7]; at 33.0 µM 84% | [7]; at 100.0 µM 98% | [8]; at 50.0 µM 95.2% | [11]; [18] 97% | [11]; at 50.0 µM 91.8% | [11]; at 100.0 µM 85% | [12]; at 100.0 µM 97% | [13]; at 100.0 µM 97% | [14]; at 33.0 µM 84% | [14]; at 100.0 µM 97% | [15]; at 50.0 µM 95.6% | [16]; at 33.0 µM 86% | [16]; at 100.0 µM 96%

Cc1ccccc1N=C(NO)c1ccccc1
active: [1]; at 100.0 µM 97% | [2]; at 100.0 µM 93% | [4]; at 100.0 µM 95% | [5]; at 50.0 µM 90.6% | [5]; at 100.0 µM 97% | [6]; at 50.0 µM 82.8% | [6]; at 100.0 µM 97% | [7]; at 100.0 µM 96% | [8]; at 50.0 µM 80% | [9]; at 100.0 µM 95% | [10]; at 50.0 µM 74.2% | [11]; at 50.0 µM 76.8% | [11]; at 100.0 µM 94% | [12]; at 100.0 µM 94% | [13]; at 100.0 µM 95% | [14]; at 100.0 µM 98% | [15]; at 50.0 µM 92.9%
inactive: [1]; at 1.2 µM 10% | [1]; at 3.7 µM 9% | [1]; at 11.0 µM 22% | [1]; at 33.0 µM 60% | [2]; at 1.2 µM 0% | [2]; at 3.7 µM -4% | [2]; at 11.0 µM -6% | [2]; at 33.0 µM 9% | [3]; at 1.2 µM 1% | [3]; at 3.7 µM 6% | [3]; at 11.0 µM 15% | [3]; at 33.0 µM 42% | [3]; at 100.0 µM 67% | [4]; at 1.2 µM 0% | [4]; at 3.7 µM -4% | [4]; at 11.0 µM -4% | [4]; at 33.0 µM 30% | [5]; at 1.2 µM 8% | [5]; at 3.7 µM 15% | [5]; [17] -141% | [5]; at 11.0 µM 31% | [5]; at 33.0 µM 59% | [5]; [18] 33% | [6]; at 1.2 µM 1% | [6]; at 3.7 µM 0% | [6]; [17] -44% | [6]; at 11.0 µM -5% | [6]; at 33.0 µM 49% | [6]; [18] 14% | [7]; at 1.2 µM 0% | [7]; at 3.7 µM -4% | [7]; at 11.0 µM 6% | [7]; at 33.0 µM 29% | [8]; [17] -61% | [8]; [18] 49% | [9]; at 1.2 µM -3% | [9]; at 3.7 µM -5% | [9]; at 11.0 µM -2% | [9]; at 33.0 µM 20% | [10]; [17] -56% | [10]; [18] 20% | [11]; at 1.2 µM 3% | [11]; at 3.7 µM -1% | [11]; [17] -67% | [11]; at 11.0 µM -5% | [11]; at 33.0 µM 5% | [11]; [18] 37% | [12]; at 1.2 µM -3% | [12]; at 3.7 µM -3% | [12]; at 11.0 µM -4% | [12]; at 33.0 µM 20% | [13]; at 1.2 µM 1% | [13]; at 3.7 µM 2% | [13]; at 11.0 µM 2% | [13]; at 33.0 µM 31% | [14]; at 1.2 µM 1% | [14]; at 3.7 µM 6% | [14]; at 11.0 µM 15% | [14]; at 33.0 µM 62% | [15]; [17] -122% | [15]; [18] 29%
